About 83,000 compounds went through this panel and 20% of them were active in at least one assay; those are over-represented in the sample as a whole.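 Activity criterion: percent growth below 10, measured after cells in 96-well plates were exposed to a single compound concentration for 48 hours.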 A number with no mark means an inactive call. The source made the active and inactive calls.

For the assay, the system named is SNB-75 CNS. As to the kind of experiment: NCI-60 one-dose screen, 48 h (100 = growth as untreated, 0 = no growth, -100 = all killed). To be noted: 10 µM unless noted. The procedure: Growth inhibition of the SNB-75 human tumor cell line is measured as a screen for anti-cancer activity. Cells are grown in 96 well plates and exposed to the test compound for 48 hours. Compounds are tested at a single concentration, which is 10^-5 M for most compounds. The reported endpoint is percent growth (GI% or GIPRCNT), where numbers from 0 - 100% represent growth inhibition, and numbers from -100% - 0 represent cell death. For example, a value of 40 represents 60% growth inhibition. A value of 0 means no net growth occurred over the course of the experiment. A value of -40 indicates 40% of cells at the beginning of the experiment died by the end of the experiment. A value of -100 means all cells are dead at the end of the experiment.
NCI-60 Human Tumor Cell Lines Screen was performed using the standard one-dose NCI protocol, which is described in more detail at https://dtp.cancer.gov/discovery_development/nci-60/default.htm.
Compounds with GIPRCNT values below 10 were considered active. Activity score was based on GIPRCNT using the following formula: […]
Score is 0 for GIPRCNT values of 100 or above, 50 for GIPRCNT values of 0, and 100 for GIPRCNT values of -100.
With `COC(=O)CNC(=O)c1ccc(NC(=O)c2[nH]c(C)c(Cl)c2Cl)c(O[C@H]2CCNC2)c1`, the growth was 94.8%.

As for `Cc1cc(C)n(C(=O)CSc2nc3sc4c(c3c(=O)n2-c2ccccc2)CCCCC4)n1`, the growth was 89.6%.

Turning to `O=C(/C=C/c1ccco1)Nc1ncc(Cc2ccc(F)cc2)s1`, the growth was 19.9%.

Regarding `Nc1ccc(Cl)c2c(=O)c3ccccc3[nH]c12`, the growth was 84.2%.

For `OC1CSSC1Cn1cnc2c(Nc3ccc(F)c(Cl)c3)ncnc21` (stereo not given), the growth was 114%.

On to `C#CC#CC#CC#CC#CC#CC#CC#CC[C@@H]1OC[C@H](COC(=O)O[C@@H](C(=O)O[C@H]2C[C@@]3(O)[C@@H](OC(=O)c4ccccc4)[C@@H]4[C@]5(OC(C)=O)CO[C@@H]5C[C@H](O)[C@@]4(C)C(=O)[C@H](OC(C)=O)C(=C2C)C3(C)C)[C@@H](NC(=O)c2ccccc2)c2ccccc2)O1`, for which the growth was 34.9%.

As to `C/C(=N\NC(=O)c1ccc(C(C)(C)C)cc1)c1ccc(O)cc1O`, the growth is 54.7%.

`Cc1c(C(=O)C(SC(=S)N2CCOCC2)SC(=S)N2CCOCC2)nnn1-c1ccc([N+](=O)[O-])cc1`: the growth is 94.2%.

In the case of `COc1ccc(C(=O)/C=C/c2ccc(Cl)cc2)cc1S(N)(=O)=O`, the growth is 82.5%.

Take `CCOC(=O)C1=C(c2ccccc2)N=C2N(c3ccccc3)N=C(C(C)=O)N2C1c1ccc(Br)cc1` (stereo not given): the growth is 85.8%.

As for `CCCCC#Cc1c(I)n(C2OC(CO[Si](C)(C)C(C)(C)C)C3OC(C)(C)OC32)c(=O)[nH]c1=O` (stereo not given), the growth is 85.5%.

`CC(C)(C)n1cc(-c2ccnc(NCCNS(=O)(=O)c3cccc4ccccc34)c2)c(-c2cccc(O)c2)n1`: the growth was 37.9%.

As for `CCOC(=O)C1=C(C)N(C)C(=O)N(C)C1c1ccccc1` (stereo not given), the growth was 79.2%.

Regarding `COc1cc2cc(Oc3ccc(NC(=O)Nc4ccc(F)c(C(F)(F)F)c4)cc3)c(C)nc2cc1OCCN1CCCCC1`, the growth was 92.7%.

Take `CN(C)CCCN(CCC1CCCCC1)CCC1CCCCC1`: the growth was 62.2%.

Regarding `COc1ccc(NC(=O)c2ccc(Cl)cc2Cl)cc1`, the growth is 89.9%.

For `O=C(O)c1cc2ccccc2s1`, the growth was 97.9%.

As for `Cc1[nH]c(C(=O)Nc2ccc(C(N)=O)cc2OC(C)C)c(Cl)c1Cl`, the growth was 93.3%.

In the case of `COc1ccc2c(O)cc3c(c2c1)[C@H](CCl)CN3C(=O)c1cc2cc(NC(=O)CCN3CCOCC3)ccc2[se]1`, the growth was -87.8% (active).

As for `CCCN1C(=O)N(CCC)C2C1NC(=S)N2/N=C/C=C/c1ccccc1OC` (stereo not given), the growth is -17.4% (active).

As for `c1ccc(-c2cn3nc(-c4c[nH]c5ccccc45)sc3n2)cc1`, the growth was 54.1%.

Take `CCNCCNc1c(C)c(-c2ccc(C(F)(F)F)cc2)c(C#N)c2nc3ccccc3n12`: the growth was 57.6%.

For `COc1cc(/C=C2\CN(S(=O)(=O)c3ccc(C)cc3)C/C(=C\c3cc(CN4CCCC4)c(O)c(OC)c3)C2=O)cc(CN2CCCC2)c1O`, the growth was 34.3%.

Consider `c1ccc(-c2nc(N3CCNCC3)c3oc(-c4ccccc4)nc3n2)cc1`, for which the growth is -95.9% (active).

For the compound `FC(F)(F)c1cc(N2CCCCC2)nc(NCCCNc2ccnc3cc(Cl)ccc23)n1`, the growth was 71.9%.

On to `CCOC(=O)c1ccc2c(c1)[n+](=O)c(C(C)=O)c(C(F)(F)F)n2[O-]`, for which the growth is 25.6%.

Take `C=C1C(=O)O[C@H]2[C@H]1CC/C(CNC(=O)/C=C/c1cc(OC)c(OC)c(OC)c1)=C\CC[C@@]1(C)O[C@@H]21`: the growth is 46.9%.

Consider `CCOc1ccccc1NC(=O)CCC(=O)OC`, for which the growth is 75.7%.

`O=C(NC1CCCCCC1)c1ccc2c(=O)n3c(nc2c1)CCCCC3`: the growth was 62.9%.

Take `CCOC(=O)c1c(NC(=S)Nc2ccc([N+](=O)[O-])cc2)sc2c1CCCCC2`: the growth was 86.6%.

`O=C(/C=C/c1cccc([N+](=O)[O-])c1)c1ccc(Nc2nc(Nc3ccc(F)cc3)nc(Nc3ccc(Cl)cc3)n2)cc1`: the growth is 106%.

For `C#Cc1c(I)n(C2OC(CO[Si](C)(C)C(C)(C)C)C3OC(C)(C)OC32)c(=O)[nH]c1=O` (stereo not given), the growth was 86.8%.

Take `COC12C=C/C(=C(/C(=O)OCc3ccccn3)C(=O)CCCCCCCCC3(OC)C=C/C(=C(/C(=O)OCc4ccccn4)C(=O)CCCCCCCC1)O3)O2`: the growth is 1.28% (active).

As to `C=CC(=O)Nc1ccc2ncnc(Nc3cccc(NS(=O)(=O)CCC)c3Cl)c2c1`, the growth was 8.28% (active).

Take `CCOC(=O)C1=C(c2ccccc2)N=C2SC=C(c3cccc([N+](=O)[O-])c3)N2C1c1ccc(O)cc1` (stereo not given): the growth was 91.4%.

Regarding `C#CC(F)(F)[C@]1(O)CCC2C3CCC4=CC(=O)CCC4=C3[C@@H](c3ccc(N(C)C)cc3)C[C@@]21C` (stereo not given in full), the growth is 73.9%.

As for `COc1cc(OC)cc(C(=O)Nc2cnc(Nc3ccc(N4CCOCC4)nc3)nc2Oc2ccc(C(F)(F)F)cc2)c1`, the growth was -14.5% (active).

Consider `C/C(=C(\c1ccc(OCCCN(C)C)cc1)c1ccc(OC(=O)Cc2ccccc2)cc1)c1ccc(Cl)cc1`, for which the growth is 77.3%.

Turning to `COc1ccccc1NC(=O)n1c(=O)cc(C)c2ccc(O)cc21`, the growth was 101%.

As to `N#C/C(=N\Nc1ccccc1)C(=O)Nc1cc(-c2ccccc2)nn1-c1ccccc1`, the growth is 68.2%.

The values above are taken from PubChem BioAssay (NCI).
